Source: PubChem BioAssay (Tox21)
Inconclusive results are not listed. Activity calls are given as the source filed them. Unless noted, calls come from the whole dose curve.

Key:
[1] = Nuclear factor erythroid 2-related factor 2/antioxidant responsive element (Nrf2/ARE) small molecule agonists: qHTS cell viability counter screen in human keratinocytes (AID 1919968; active = well fitted curve in the direction sought with a large enough effect in the repeat runs; an effect the other way counts as inactive or inconclusive; note: nearly all actives have a fitted effect of over 55% in size; note: potency is the fitted concentration of half-maximal effect)
How it was run: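 In human HaCaT keratinocytes stably expressing an ARE-driven luciferase, compound exposure lasted 23 h at 37 C under 5% CO2. Viable cells are quantified with a protease-based fluorogenic reagent (CellTiter-Fluor) read 1 h after addition.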

[2] = Nuclear factor erythroid 2-related factor 2/antioxidant responsive element (Nrf2/ARE) small molecule agonists: luciferase reporter gene qHTS assay in human keratinocytes (AID 1919969); note: nearly all actives have a fitted effect of over 35% in size; note: potency is the fitted concentration of half-maximal effect
[3] = biological target: Gonadotropin-releasing hormone receptor (Homo sapiens) (UniProt P30968); test: Human gonadotropin-releasing hormone receptor (GnRHR) small molecule agonists, calcium flux assay in GnRHR-HEK293 cells (AID 1920063); note: nearly all actives have a fitted effect of over 35% in size
How it was run: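 Intracellular calcium rise is the read-out: engineered human GnRHR HEK293 cells, dye-loaded, are exposed to DMSO-dissolved compounds and fluorescence at Ex/Em 480/540 is tracked for 3 min.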

[4] = biological target: KiSS-1 receptor (Homo sapiens) (UniProt Q969F8); test: Human kisspeptin (KISS1R) small molecule agonists, calcium flux assay in KISS1R-HEK293 cells (AID 1920064; active = well fitted curve in the direction sought with a large enough effect in the repeat runs; an effect the other way counts as inactive or inconclusive)
How it was run: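 Concentration-response testing used 15 concentrations in triplicate on human KISS1R-expressing HEK293 cells. Calcium-dependent fluorescence (Ex/Em 480/540) was followed kinetically for 3 min after compound transfer.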

[5] = G protein-coupled receptor (GPCR) small molecule agonists, calcium flux assay: HEK293 wild type cell line counter screen (AID 1920065)
How it was run: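 Fluorescence intensity signals activation. After overnight (18 h) culture and a 1 h calcium dye load at 37 C, compounds are added by pin tool and the plate read at 480/540 nm for 3 min in 1 s steps.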

[6] = p53 small molecule agonists, cell-based qHTS assay with human liver microsomes (AID 1963577)
How it was run: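 p53RE-bla reporter cells were pre-incubated 5 h at 37 C, then treated with compounds plus human liver microsomes (0.5 mg/mL final) and NADPH (0.5 mg/mL final) for 16 h at 37 C. Beta-lactamase activity was read by LiveBLAzer fluorescence after 2 h at room temperature.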

[7] = p53 small molecule agonists, cell-based qHTS assay with rat liver microsomes (AID 1963578)
How it was run: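 p53RE-bla cells were exposed to compounds together with rat liver microsomes (0.5 mg/mL final) and NADPH (0.5 mg/mL final) for 16 h at 37 C, then read by LiveBLAzer beta-lactamase fluorescence after 2 h at room temperature.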

[8] = p53 small molecule agonists, cell-based qHTS assay with human liver microsomes: qHTS cell viability counter screen (AID 1963579); note: nearly all actives have a fitted effect of over 45% in size
How it was run: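 p53RE-bla cells (4,000/well) were pre-incubated 5 h at 37 C, then given compounds in DMSO plus human liver microsomes (0.5 mg/mL final) and NADPH (0.5 mg/mL final) for 16 h at 37 C. Viability was read by CellTiter-Glo luminescence.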

[9] = p53 small molecule agonists, cell-based qHTS assay with rat liver microsomes: qHTS cell viability counter screen (AID 1963580); note: nearly all actives have a fitted effect of over 45% in size
How it was run: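 Cytotoxicity counter screen: intracellular ATP read by CellTiter-Glo luminescence in the p53 reporter wells. HCT-116 p53RE-bla cells were treated for 16 h at 37 C alongside rat liver microsomes and NADPH, each 0.5 mg/mL final.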

[10] = p53 small molecule agonists, cell-based qHTS assay (AID 1963582; active = well fitted activation curve with a large enough effect in the signal ratio in the repeat runs, not every such curve was filed as active; the % refers to the signal ratio)
How it was run: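 After plating, p53RE-bla cells sat 5 h in the incubator; compounds or DMSO vehicle were pinned in; a 16 h incubation at 37 C followed; FRET substrate was added and, 2 h later at RT, fluorescence was measured.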

[11] = biological target: 5-hydroxytryptamine receptor 2A (Homo sapiens) (UniProt P28223); test: 5-hydroxytryptamine receptor 2A (HTR2A) small molecule agonists, cell-based qHTS assay (AID 1963587); note: nearly all actives have a fitted effect of over 30% in size; note: potency is the fitted concentration of half-maximal effect
How it was run: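 Kinetic calcium-flux fluorescence (2 min, 1 sec intervals) after compound addition in agonist mode. HTR2A-CHO cells were cultured 18 h, then dye-loaded 1 h at 37 C.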

[12] = biological target: Muscarinic acetylcholine receptor M1 (Homo sapiens) (UniProt P11229); test: Cholinergic receptor muscarinic 1 (CHRM1) small molecule antagonists, cell-based qHTS assay (AID 1963588); note: nearly all actives have a fitted effect of over 40% in size; note: potency is the fitted concentration of half-maximal effect
How it was run: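 Compounds were tested at 15 concentrations in three independent runs. Dye-loaded CHRM1-CHO cells were exposed 5 min at room temperature before stimulation by acetylcholine added at 50nM. Intracellular calcium was read kinetically on FDSS for 3 min.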

[13] = biological target: Muscarinic acetylcholine receptor M1 (Homo sapiens) (UniProt P11229); test: Cholinergic receptor muscarinic 1 (CHRM1) small molecule agonists, cell-based qHTS assay (AID 1963589); note: nearly all actives have a fitted effect of over 35% in size
How it was run: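 Fluorescent calcium dye reports M1 activation in stably transfected CHO cells. Compounds, 15 concentrations, added after 1 h dye loading at 37 C; kinetic reading at 1 sec intervals.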

[14] = cAMP Responsive Elements (CRE) small molecule agonists, cell-based qHTS assay (AID 1963590)
How it was run: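 Compound exposure lasted 3 h at 37 C/5% CO2 in CRE-bla HEK 293T cells grown in assay medium with 10% dialyzed FBS and 25 mM HEPES. Reporter signal came from LiveBLAzer B/G FRET substrate, 2 h, room temperature.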

[15] = biological target: Beta-2 adrenergic receptor (Homo sapiens) (UniProt P07550); test: Adrenergic beta2 receptor (ADRB2) small molecule antagonists, cell-based qHTS assay (AID 1963592); note: series mostly up to about 92 µM; nearly all actives have a fitted effect of over 50% in size
How it was run: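 Assay format: CHO-ADRB2 cells, 18-20hr seeding at 37C/5% CO2, then compound plus 1nM isoproterenol agonist mix for 0.5hr RT. Homogeneous time-resolved fluorescence cAMP detection after 1hr, expressed as 665/615 nm ratio.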

[16] = biological target: D(2) dopamine receptor (Homo sapiens) (UniProt P14416); test: Dopamine D2 receptor (DRD2) small molecule agonists, cell-based qHTS assay (AID 1963594); note: nearly all actives have a fitted effect of over 35% in size
How it was run: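 cAMP accumulation in DRD2-HEK293 cells measured by HTRF after 1 h detection; compounds added 10 min before NKH477 (200nM […]) forskolin-analogue stimulation, 30 min at room temperature, with Ro20-1724 present at 0.1 mM final.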

[17] = biological target: D(2) dopamine receptor (Homo sapiens) (UniProt P14416); test: Dopamine D2 receptor (DRD2) small molecule antagonists, cell-based qHTS assay (AID 1963595; active = well fitted inhibition curve with a large enough effect in the signal ratio in the repeat runs, with a control signal flat; the % refers to the signal ratio; note: potency is the fitted concentration of half-maximal effect)
How it was run: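 DRD2-HEK293; 0.1 mM Ro20-1724; cpd 10 min RT; NKH477 200 nM + quinpirole 12 nM, 30 min RT; HTRF cAMP (cAMP-d2/anti-cAMP cryptate), 665/620 nm ratio after 1 h.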

[18] = biological target: 5-hydroxytryptamine receptor 2A (Homo sapiens) (UniProt P28223); test: 5-hydroxytryptamine receptor 2A (HTR2A) small molecule antagonists, cell-based qHTS assay (AID 1963586); note: nearly all actives have a fitted effect of over 45% in size
How it was run: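 CHO cells stably expressing human HTR2A were plated for 18 h at 37 C, then loaded with calcium dye for 1 h. Compounds were preincubated 5 min at room temperature before DOI (4 nM solution) was added. Kinetic fluorescence was read for 3 min.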

[19] = cAMP Responsive Elements (CRE) small molecule antagonists, cell-based qHTS assay (AID 1963591; active = well fitted inhibition curve with a large enough effect in the signal ratio in the repeat runs, not every such curve was filed as active; the % refers to the signal ratio)
How it was run: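 Stimulation used NKH477 at a final 0.25 uM for 3 h in compound-treated CRE-bla HEK293T cells, seeded 18 h beforehand. Reporter activity was measured with LiveBLAzer B/G FRET substrate after 2 h at room temperature.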

[20] = biological target: Beta-2 adrenergic receptor (Homo sapiens) (UniProt P07550); test: Adrenergic beta2 receptor (ADRB2) small molecule agonists, cell-based qHTS assay (AID 1963593);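 note: CHO cells stably overexpressing human ADRB2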
How it was run: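 CHO cells stably over-expressing ADRB2 were plated overnight at 37C, then dosed with compounds plus a stimulation mix containing 100uM IBMX and 25uM Ro-20-1724 for 0.5hr at room temperature. cAMP was measured by HTRF competition, 1hr.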

Measured: Potency

Sequence of D(2) dopamine receptor (Homo sapiens) (P14416 whole entry, looked up): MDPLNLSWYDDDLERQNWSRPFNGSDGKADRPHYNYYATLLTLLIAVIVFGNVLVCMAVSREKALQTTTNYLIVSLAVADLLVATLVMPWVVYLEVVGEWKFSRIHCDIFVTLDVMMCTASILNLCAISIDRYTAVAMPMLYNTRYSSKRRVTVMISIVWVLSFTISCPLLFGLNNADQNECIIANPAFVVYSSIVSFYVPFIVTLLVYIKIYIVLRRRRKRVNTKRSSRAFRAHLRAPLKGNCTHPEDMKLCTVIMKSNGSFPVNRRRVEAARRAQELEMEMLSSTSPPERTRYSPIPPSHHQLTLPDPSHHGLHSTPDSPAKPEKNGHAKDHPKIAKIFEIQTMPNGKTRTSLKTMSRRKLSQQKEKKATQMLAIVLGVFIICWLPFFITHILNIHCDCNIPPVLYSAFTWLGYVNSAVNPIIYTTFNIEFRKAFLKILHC
Sequence of KiSS-1 receptor (Homo sapiens) (Q969F8 whole entry, looked up): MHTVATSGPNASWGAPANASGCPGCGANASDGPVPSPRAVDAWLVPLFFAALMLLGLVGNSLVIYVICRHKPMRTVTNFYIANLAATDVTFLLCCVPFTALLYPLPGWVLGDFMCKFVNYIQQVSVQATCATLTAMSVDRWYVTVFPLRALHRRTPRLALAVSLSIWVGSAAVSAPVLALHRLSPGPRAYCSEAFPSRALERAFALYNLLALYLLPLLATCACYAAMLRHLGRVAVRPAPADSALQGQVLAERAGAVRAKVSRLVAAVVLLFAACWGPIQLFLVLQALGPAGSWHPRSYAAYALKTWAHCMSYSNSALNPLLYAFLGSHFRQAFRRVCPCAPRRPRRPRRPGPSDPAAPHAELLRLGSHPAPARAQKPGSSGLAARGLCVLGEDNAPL
Sequence of Gonadotropin-releasing hormone receptor (Homo sapiens) (P30968 whole entry, looked up): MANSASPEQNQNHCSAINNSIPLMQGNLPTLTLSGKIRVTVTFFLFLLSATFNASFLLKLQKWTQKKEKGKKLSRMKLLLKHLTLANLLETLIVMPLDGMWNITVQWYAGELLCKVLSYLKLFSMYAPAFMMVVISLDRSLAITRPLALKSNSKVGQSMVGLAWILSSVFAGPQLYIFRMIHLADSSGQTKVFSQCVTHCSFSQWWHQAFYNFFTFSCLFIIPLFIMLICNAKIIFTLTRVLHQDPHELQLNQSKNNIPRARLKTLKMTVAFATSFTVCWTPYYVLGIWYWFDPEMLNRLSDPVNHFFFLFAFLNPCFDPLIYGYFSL
Sequence of Muscarinic acetylcholine receptor M1 (Homo sapiens) (P11229 whole entry, looked up): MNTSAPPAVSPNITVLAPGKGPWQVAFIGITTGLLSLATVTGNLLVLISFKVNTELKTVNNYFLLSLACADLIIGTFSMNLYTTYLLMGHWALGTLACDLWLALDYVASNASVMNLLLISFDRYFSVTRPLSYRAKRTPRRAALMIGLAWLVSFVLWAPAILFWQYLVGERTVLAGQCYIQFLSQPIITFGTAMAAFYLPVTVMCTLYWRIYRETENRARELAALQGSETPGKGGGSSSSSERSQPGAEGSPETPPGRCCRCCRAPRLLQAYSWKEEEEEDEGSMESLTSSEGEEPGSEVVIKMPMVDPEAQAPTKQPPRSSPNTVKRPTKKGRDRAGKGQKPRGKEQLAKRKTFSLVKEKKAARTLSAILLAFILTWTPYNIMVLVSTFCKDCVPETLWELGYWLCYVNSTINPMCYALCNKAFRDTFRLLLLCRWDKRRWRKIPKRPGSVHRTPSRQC
Sequence of 5-hydroxytryptamine receptor 2A (Homo sapiens) (P28223 whole entry, looked up): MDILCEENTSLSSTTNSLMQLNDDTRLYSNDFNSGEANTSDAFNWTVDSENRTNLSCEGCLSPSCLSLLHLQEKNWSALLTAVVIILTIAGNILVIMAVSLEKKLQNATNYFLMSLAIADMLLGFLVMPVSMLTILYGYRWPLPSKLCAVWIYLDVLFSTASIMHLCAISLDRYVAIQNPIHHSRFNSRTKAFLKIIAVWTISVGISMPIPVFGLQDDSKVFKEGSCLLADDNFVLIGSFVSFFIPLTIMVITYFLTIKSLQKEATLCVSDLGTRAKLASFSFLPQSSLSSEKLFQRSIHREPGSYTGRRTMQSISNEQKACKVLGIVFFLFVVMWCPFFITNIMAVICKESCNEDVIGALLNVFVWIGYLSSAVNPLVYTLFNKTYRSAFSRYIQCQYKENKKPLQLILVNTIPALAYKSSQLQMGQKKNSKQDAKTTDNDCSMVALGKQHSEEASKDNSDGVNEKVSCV
Sequence of Beta-2 adrenergic receptor (Homo sapiens) (P07550 whole entry, looked up): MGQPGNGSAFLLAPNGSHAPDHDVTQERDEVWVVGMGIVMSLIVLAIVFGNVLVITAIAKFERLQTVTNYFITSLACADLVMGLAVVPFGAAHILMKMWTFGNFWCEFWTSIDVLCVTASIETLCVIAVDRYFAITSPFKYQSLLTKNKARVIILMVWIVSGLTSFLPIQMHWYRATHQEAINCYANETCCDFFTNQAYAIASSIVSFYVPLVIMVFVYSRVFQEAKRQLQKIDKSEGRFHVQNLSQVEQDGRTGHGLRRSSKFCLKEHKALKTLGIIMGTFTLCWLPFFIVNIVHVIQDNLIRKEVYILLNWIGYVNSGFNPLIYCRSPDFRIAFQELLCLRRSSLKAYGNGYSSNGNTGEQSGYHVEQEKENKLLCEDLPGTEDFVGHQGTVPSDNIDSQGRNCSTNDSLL

CC(CCl)OC(C)CCl (centres undefined)
not listed: [18] | [19] | [20]
inactive: all other assays above

C=Cc1ccccc1C=C
not listed: [12] | [15] | [17] | [20]
inactive: all other assays above

CCOC(=O)c1ccccc1O
not listed: [11] | [13]
inactive: all other assays above

O=C(O)c1cccc(Oc2ccccc2)c1
not listed: [14] | [15] | [19]
inactive: all other assays above

CCCCC1CCCCC(=O)O1 (centres undefined)
not listed: [14] | [20]
inactive: all other assays above

CC(C(=O)O)c1ccc(/C=C2\CCCCC2=O)cc1 (centres undefined)
active: [2] 23.7 µM
not listed: [14] | [19] | [20]
inactive: all other assays above

CCC(=O)c1c(O)cc(O)cc1O
not listed: [18]
inactive: all other assays above

CCOC(=O)[C@H](CCc1ccccc1)N[C@@H](C)C(=O)N(CC(=O)O)C1Cc2ccccc2C1
not listed: [14] | [19] | [20]
inactive: all other assays above

CCCn1cnc2c1c(=O)n(CCCCC(C)=O)c(=O)n2C
not listed: [14] | [19]
inactive: all other assays above

COC(=O)C(C)O (centres undefined)
not listed: [12]
inactive: all other assays above

CCCCCCCCCCCCCCNCCO
active: [1] 26.6 µM | [2] 13.3 µM | [11] 23.9 µM
not listed: [16] | [18]
inactive: all other assays above

CCCCCCCCCC[N+](C)(C)[O-]
not listed: [11] | [20]
inactive: all other assays above

CCOC(=O)CC1(C)OCC(C)O1 (centres undefined)
not listed: [18]
inactive: all other assays above

CN1CCCCC1CCN1c2ccccc2Sc2ccc(S(C)=O)cc21 (centres undefined)
active: [12] 0.0103 µM | [17] 1.88 µM
not listed: [15] | [18]
inactive: all other assays above
